Most compounds without a hit are left out; they make up all but 9.4% or so of the library.
NPC1 prom act – NPC1 promoter activation; 2.4% of 320,000 active; Huh7 NPC1 promoter luciferase reporter, 24 h; Potency, µM (top dose mostly 9.22 µM), for the others: at the highest dose activation, usual class: activators; also: % of control where 0% means no effect; nearly all actives have a fitted effect of over 60% in size
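Huh7 cells stably carrying NPC1 promoter–luciferase, plated in Opti-MEM with 10% FBS for 2 h, were exposed to compound in DMSO for 24 h at 37 °C; luciferase reagent was added for 10 min and luminescence read.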
SMN2 splice enh – increases expression of the SMN2 splice variant; 2.8% of 210,000 active; Potency, µM (doses to about 46.1 µM), without a hit: at the top dose activity change, positive = activation, actives largely listed as activators; HEK293 SMN2-luciferase splicing reporter, luminescence, 30-36 h; also: % of control where 0% means no effect; nearly all actives have a fitted effect of over 55% in size
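HEK293 cells carry an SMN2 minigene-luciferase reporter in which exon 7 inclusion puts luciferase in frame. Cells were seeded at 2000 cells/well, attached for 10-12 hours, then exposed to compounds for 30-36 hours at 37C before ONE-Glo luminescence.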
ELG1 genotox – induces genotoxicity in HEK293T cells with luciferase-tagged ELG1 | HEK293T ELG1-luciferase reporter, luminescence, 16 h | Potency, µM (series often up to 46 µM), for inactives: at the highest dose activity change, positive = activation, usual class: activators | 1.3% of 330,000 active | AID 504466; also: % of control where 0% means no effect; nearly all actives have a fitted effect of over 60% in size
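Reporter readout depends on ELG1 protein level, which increases with genetic stress. After 16 hr compound exposure at 37 °C, luciferase activity was quantified using ONE-Glo.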
Rab9 prom act – Rab9 promoter activation; Huh7 Rab9 promoter-luciferase reporter, luminescence, 24 h; Potency, µM (titrated, usually from 9.22 µM), without a hit: at the top dose activation, negative = inhibition, hits mostly activators; 2.8% of 320,000 active; also: % of control where 0% means no effect; nearly all actives have a fitted effect of over 60% in size
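Stable Rab9-luc Huh7, 1500 cells/well, 2 h settle; cmpd in DMSO, 24 h, 37 °C/5% CO2; luciferase reagent 10 min RT; luminescence.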
ELG1 repair inh – blocks ELG1-dependent DNA repair in HEK293T cells; HEK293T ELG1-luciferase reporter, luminescence, 16 h; DNA damage induced by 5-fluorouridine; Potency, µM (titrated, usually from 46.1 µM), without a hit: at the highest dose activity change, negative = inhibition, hits mostly inhibitors; 2.3% of 330,000 active; AID 504467; also: % is scaled to controls: 0 for no effect and ±100 for the full control effect; nearly all actives have a fitted effect of over 55% in size
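Reporter activity after DNA damage by 5-fluorouridine is monitored. Compound-treated cells incubate 16 hr at 37 °C, then ONE-Glo is added for 30 min before luminescence reading.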
FLuc modulator – firefly luciferase modulation, counter-screen for miR-21 project; AID 588342; purified FLuc, Km substrates, luminescence inhibition; Potency, µM (highest dose often 57.5 µM), without a hit: at the highest dose activity change, negative = inhibition, most hits filed as inhibitors; 6.9% of 360,000 active; P08659;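 also: plate controls were vehicle for no effect and reference inhibitor for full effect; nearly all actives have a fitted effect of over 55% in size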
Target sequence (P08659 whole entry, looked up): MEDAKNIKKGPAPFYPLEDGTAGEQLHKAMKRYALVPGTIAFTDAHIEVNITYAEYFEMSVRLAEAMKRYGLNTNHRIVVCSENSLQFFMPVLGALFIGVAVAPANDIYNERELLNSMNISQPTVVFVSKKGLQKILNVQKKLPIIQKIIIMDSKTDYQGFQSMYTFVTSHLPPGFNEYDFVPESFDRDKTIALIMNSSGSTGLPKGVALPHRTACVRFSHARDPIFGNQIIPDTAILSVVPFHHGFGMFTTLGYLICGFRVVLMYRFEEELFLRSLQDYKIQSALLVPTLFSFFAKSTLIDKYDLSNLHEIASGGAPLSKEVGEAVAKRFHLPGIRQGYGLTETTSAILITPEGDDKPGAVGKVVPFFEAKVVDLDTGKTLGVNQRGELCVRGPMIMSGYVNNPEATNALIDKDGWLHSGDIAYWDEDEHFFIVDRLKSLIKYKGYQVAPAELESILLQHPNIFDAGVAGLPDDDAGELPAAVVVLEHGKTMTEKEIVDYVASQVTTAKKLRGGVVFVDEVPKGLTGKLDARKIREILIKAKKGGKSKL
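Purified P. pyralis luciferase, 10 nM final, with Km-level 10 uM D-luciferin and 10 uM ATP in 50 mM Tris acetate pH 7.5, 10 mM Mg acetate, 0.01% Tween-20, 0.05% BSA; 6-point qHTS titration about 60 µM downward; luminescence read.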
The depositor's hits bear a star; ? = inconclusive; . = not tested or not shown; [ ] = remark or other dose. Calls follow the shape of the dose curve; as a rule, active = well fitted curve in the direction sought with a large enough effect; inconclusive = small, poorly fitted or top-dose-only effect, or another doubt; inactive = no such curve, though single readings can be large; an effect the other way counts as inactive or inconclusive. Potency is read from the fitted curve at half-maximal effect.

SMILES | NPC1 prom act | SMN2 splice enh | ELG1 genotox | Rab9 prom act | ELG1 repair inh | FLuc modulator
COc1ccc(OCCn2cc(/C=N/NC(=O)c3ccncc3)c3ccccc32)cc1 | 6% | -37% | -5% | -3% | ? | ?
CSc1ccccc1OCc1cc(C(=O)N(C)Cc2nonc2C)no1 | 2.2µM* | . | ? | 2µM* | ? | 13µM*
O=C1c2ccccc2C(=O)N1CCSc1ccccc1 | 2.8µM* | ? | 12µM* | ? | ? | 4.3µM*
CCCNC(=O)Cn1nc(-c2ccc(C)c(C)c2)c2cnc3ccc(F)cc3c21 | . | . | . | . | . | -10%
COc1ccc(Cl)cc1C(=O)NNC(=O)c1csc(N2CCOCC2)n1 | -1% | . | -6% | 3% | 6% | -16%
c1ccc(CSc2nnc(-c3cccs3)o2)cc1 | 2.8µM* | ? | ? | ? | ? | 12µM*
Cc1cccnc1NC(=S)NC(=O)c1cccs1 | ? | 3.2µM* | ? | 3.5µM* | ? | 13µM*
CCN(CC)CCCNC(=O)c1ccc2c(c1)N(Cc1c(F)cccc1Cl)C(=O)c1ccccc1S2 | . | -65% | . | . | . | -5%
CCS(=O)(=O)c1ccc2oc(Nc3ccccc3Br)nc2c1 | 2.5µM* | . | 10µM* | 2µM* | ? | 9.5µM*
O=C1c2ccccc2NC2(CCCCC2)N1c1ccc(O)cc1 | 16% | 8.9µM* | ? | 19% | ? | ?
CCN(C(=O)Cc1ccccc1OC)c1nnc(-c2ccncc2)s1 | -1% | -29% | -2% | 2% | ? | -18%
c1cncc(CN=C2Nc3ccccc3CS2)c1 | 6% | 7% | -1% | 1% | ? | -2%
COc1cccc(CNC(=O)CCc2c(C)nn(-c3ccc(N4CCOCC4)nn3)c2C)c1 | . | . | . | . | . | 4%
O=C(CSc1ncccc1C(=O)O)c1cccc(C(F)(F)F)c1 | 19% | ? | ? | ? | ? | 24µM*
CC(=O)Nc1ccc(C(=O)COC(=O)C2CC2C)c(F)c1 (centres undefined) | 1.4µM* | . | ? | 1.4µM* | ? | 2.1µM*
CCN(C(=O)Cc1cccs1)c1nnc(-c2cc(OC)c(OC)c(OC)c2)s1 | -2% | 25µM* | ? | -1% | 2.9µM* | 0%
NC(Cc1cc(I)c(Oc2cc(I)c(O)c(I)c2)c(I)c1)C(=O)O (centres undefined) | . | 1% | . | . | . | .
Cc1nc(NC2CCCCC2)c2nc(-c3ccccc3)n(CCN(C)C)c2n1 | . | -17% | . | . | . | .
CC(=O)Nc1cc(-c2nc3cc(Cl)ccc3o2)ccc1C | . | . | . | . | . | -18%
O=C(Nc1ccccc1Cl)c1ccc(F)c(S(=O)(=O)NCc2ccc(Cl)c(Cl)c2)c1 | . | . | . | . | . | -2%
CCN1CCN(c2nc(C)nc3c2sc(=S)n3C)CC1 | -2% | -1% | 3% | -6% | 1% | -17%
COc1cccc(NC(=O)CN(C)S(=O)(=O)c2ccc3nc(C)sc3c2)c1 | . | -18% | . | . | . | 2%
COc1ccc(C2=C(C)C(N3CCC(C(=O)NCc4ccco4)CC3)=NS2(=O)=O)cc1 | . | . | . | . | . | -1%
CCOC(=O)c1sc(NC(=O)c2cc(-c3ccc(F)cc3)on2)c(C(=O)OCC)c1C | . | 4% | . | . | . | 2%
COc1cc(-c2nnc(SCc3c(F)cccc3Cl)o2)cc(OC)c1OC | -2% | 4% | 1% | 0% | ? | 0%
SMILES | NPC1 prom act | SMN2 splice enh | ELG1 genotox | Rab9 prom act | ELG1 repair inh | FLuc modulator
CCc1ccc(NC(=O)c2ccccc2SC)cc1 | ? | ? | ? | ? | ? | 15µM*
Cc1[nH]n(-c2cccc3ccccc23)c(=O)c1/C=N/c1sc2c(c1C#N)CCC2 | ? | -8% | -6% | 0% | 16% | -4%
CC(=O)N1c2ccc(S(=O)(=O)N3CCCCCC3)cc2CC1C(=O)NCc1ccccc1F (centres undefined) | . | . | . | . | . | -4%
Clc1ccccc1N/N=C/c1ccc2c(c1)OCO2 | 2.8µM* | 20µM* | ? | 2.8µM* | ? | 11µM*
Cc1nn(Cc2ccc(Cl)cc2Cl)c(C)c1NC(=O)c1sc2ccccc2c1Cl | -4% | -14% | -1% | -21% | -3% | -2%
O=C1C(=O)N(CCN2CCOCC2)C(c2ccccn2)/C1=C(/O)c1ccc(F)cc1 (centres undefined) | 5% | 1% | 3% | -5% | 0% | -2%
O=C(Nc1ccc(OCc2ccccc2)cc1)c1cccs1 | 2.8µM* | . | ? | 4.5µM* | ? | 17µM*
CCOC(=O)C1CCN(C(=O)c2cc3c(-c4ccc(OC)c(OC)c4)nn(C)c3s2)CC1 | -2% | -1% | -2% | 7% | ? | -13%
CCC1=C2CC[C@H]3C(=O)N(c4ccccc4)C(=O)[C@H]3[C@H]2[C@@]2(Cc3ccccc3)C(=O)N(CC(=O)OC)C(=O)N2C1=O | . | 8% | . | . | . | .
CC(=O)c1ccc(NC(=O)NC2CCCCCCC2)cc1 | 1.6µM* | . | 8.2µM* | 1.8µM* | ? | 12µM*
CS(=O)(=O)c1ccc2nc(NC(=O)c3ccc(Cl)cc3)sc2c1 | 3% | . | 0% | 24% | 0% | ?
C=C1SC(=Nc2ccccc2Cl)N(C(=O)c2sc3ccccc3c2Cl)C12CCCCC2 | 10% | . | 6% | 23% | 0% | 21µM*
O=C(Nc1cccc(-c2nc3ccccc3[nH]2)c1)c1ccccc1F | . | -18% | . | . | . | 11µM*
COc1ccc(C(=O)c2cn(Cc3ccccc3F)c3cc4c(cc3c2=O)OCCO4)cc1OC | . | 0% | . | . | . | -11%
COc1ccc(N=Cc2oc3ccc4ccccc4c3c2O)cc1 | ? | 13µM* | 22% | 3.2µM* | ? | ?
C/C(=N\NC(=O)c1cccc(N/N=C(\C)c2ccccc2)c1)c1ccccc1 | ? | 20µM* | 13% | ? | ? | 13µM*
CC(=O)Nc1ccc(/C(C)=N/Nc2nc(Nc3cccc4ccccc34)nc(N3CCOCC3)n2)cc1 | -5% | -28% | -12% | -4% | 7.3µM* | ?
c1ccc(CN2CCN(CCOCCOc3cccc4ccccc34)CC2)cc1 | -1% | -12% | -4% | -13% | 18µM* | -13%
COc1ccc(-c2cc(C(=O)NC(C)C)no2)cc1 | 2.5µM* | 13µM* | 6.5µM* | 1.1µM* | ? | 5.4µM*
O=C(CS(=O)(=O)c1ccccc1)c1cc2ccccc2oc1=O | 1% | . | 5% | -1% | 3% | 1.5µM*
Cc1oc2ccc(OC(=O)c3cccs3)cc2c1C(=O)OC(C)C | -3% | -6% | 6% | 5% | ? | -16%
COc1ccc(-c2cc(CCCC(=O)NCCc3ccc(OC)cc3OC)no2)cc1 | -2% | -20% | -8% | -3% | -19% | ?
CCOC(=O)c1ccc2c(c1)NCc1cccc(OC)c1O2 | 2.5µM* | . | ? | 2.8µM* | ? | 5.4µM*
CCCc1cnc2c(c1SCC(=O)N1CCC(C)CC1)c(=O)n(C)c(=O)n2C | . | . | . | . | . | 5%
